A number with no mark means an inactive call. Results filed as inconclusive are left out. Activity calls are given as the source filed them. Unless noted, calls come from the whole dose curve.

A short description of assay [1]: Nuclear factor erythroid 2-related factor 2/antioxidant responsive element (Nrf2/ARE) small molecule agonists: qHTS cell viability counter screen in human keratinocytes (AID 1919968; active = well fitted curve in the direction sought with a large enough effect in the repeat runs; an effect the other way counts as inactive or inconclusive; note: nearly all actives have a fitted effect of over 55% in size; note: potency is the fitted concentration of half-maximal effect). Put shortly: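 KeratinoSens cells (HaCaT keratinocytes stably carrying an ARE-luciferase reporter) were seeded at 1,500 cells/well and rested 5 h at 37 C/5% CO2. They were then exposed to compounds in DMSO for 23 h. Viability was read by CellTiter-Fluor fluorescence after 1 h.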

Assay [2] concerns the target Gonadotropin-releasing hormone receptor (Homo sapiens) (UniProt P30968). Put plainly: Human gonadotropin-releasing hormone receptor (GnRHR) small molecule agonists, calcium flux assay in GnRHR-HEK293 cells (AID 1920063). Note: nearly all actives have a fitted effect of over 35% in size. An outline of the steps:
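HEK293 cells stably expressing human GnRHR were plated 18 h at 37 °C, loaded with calcium dye 1 h at 37 °C, then given compound in agonist mode; fluorescence (Ex/Em 480/540) read kinetically for 3 min at 1 s intervals.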

Assay [3] addresses KiSS-1 receptor (Homo sapiens) (UniProt Q969F8). Kind of assay: Human kisspeptin (KISS1R) small molecule agonists, calcium flux assay in KISS1R-HEK293 cells (AID 1920064; active = well fitted curve in the direction sought with a large enough effect in the repeat runs; an effect the other way counts as inactive or inconclusive). Put shortly:
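HEK293 cells stably expressing human KISS1R were plated 18 h at 37 °C, loaded with calcium dye for 1 h at 37 °C, then given compound by pin tool. Fluorescence (Ex/Em 480/540) was read kinetically for 3 min.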

Assay [4] is described as follows: G protein-coupled receptor (GPCR) small molecule agonists, calcium flux assay: HEK293 wild type cell line counter screen (AID 1920065). Put shortly: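 Cells were plated and cultured 18 h at 37 C/5% CO2, then loaded with calcium dye for 1 h at 37 C. Compounds in DMSO were pin-transferred in agonist mode, and fluorescence (Ex/Em 480/540) was read kinetically for 3 min at 1 s intervals.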

Assay [5] is described as follows: p53 small molecule agonists, cell-based qHTS assay with rat liver microsomes: qHTS cell viability counter screen (AID 1963580). Note: nearly all actives have a fitted effect of over 45% in size. An outline of the steps:
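In HCT-116 cells carrying a p53 response element-bla reporter, compounds were metabolically activated in situ by rat liver microsomes with NADPH over 16 h. Cell ATP content then served as the cytotoxicity measure.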

Assay [6] can be described thus: p53 small molecule agonists, cell-based qHTS assay: qHTS cell viability counter screen (AID 1963581). Note: nearly all actives have a fitted effect of over 45% in size. An outline of the steps:
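p53RE-bla HCT-116 cells were exposed to compounds for 16 h at 37 C; after the beta-lactamase FRET read in the same wells, CellTiter-Glo was added and luminescence (intracellular ATP) read after 30 min at room temperature.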

Assay [7] concerns the target 5-hydroxytryptamine receptor 2A (Homo sapiens) (UniProt P28223). Kind of assay: 5-hydroxytryptamine receptor 2A (HTR2A) small molecule agonists, cell-based qHTS assay (AID 1963587). Note: nearly all actives have a fitted effect of over 30% in size. Put shortly: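 HTR2A-CHO cells, plated 18 h at 37 C/5% CO2, dye-loaded 1 h at 37 C; compounds in DMSO added by pin tool (agonist mode). Intracellular calcium flux read as kinetic fluorescence on FDSS over 2 min at 1 s intervals.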

Assay [8] has as its target Muscarinic acetylcholine receptor M1 (Homo sapiens) (UniProt P11229). Put plainly: Cholinergic receptor muscarinic 1 (CHRM1) small molecule antagonists, cell-based qHTS assay (AID 1963588). Note: nearly all actives have a fitted effect of over 40% in size. An outline of the steps: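 CHRM1-CHO calcium-flux assay, antagonist mode. Cells were seeded 18 h, dye-loaded 1 h at 37 C and given compound for 5 min at RT, then acetylcholine was added at 50nM. FDSS fluorescence was read 3 min; 15 concentrations, three runs.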

Assay [9] shares this target. Kind of assay: Cholinergic receptor muscarinic 1 (CHRM1) small molecule agonists, cell-based qHTS assay (AID 1963589). Note: nearly all actives have a fitted effect of over 35% in size. An outline of the steps: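 CHO cells stably expressing human CHRM1, seeded 18 h at 37 C/5% CO2, dye-loaded 1 h at 37 C, then given compound in agonist mode; intracellular calcium fluorescence read kinetically at 1 s intervals. Fifteen concentrations, three independent runs.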

Assay [10] is described as follows: cAMP Responsive Elements (CRE) small molecule agonists, cell-based qHTS assay (AID 1963590). Put shortly:
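CRE-bla HEK 293T cells in DMEM with 10% dialyzed FBS, NEAA, pyruvate and 25 mM HEPES were plated 18 h at 37 C/5% CO2, then exposed to compounds in DMSO for 3 h before LiveBLAzer B/G FRET substrate addition.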

A short description of assay [11]: cAMP Responsive Elements (CRE) small molecule antagonists, cell-based qHTS assay (AID 1963591; active = well fitted inhibition curve with a large enough effect in the signal ratio in the repeat runs, not every such curve was filed as active; the % refers to the signal ratio). An outline of the steps: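 CRE-bla HEK293T cells were plated 18 h at 37 °C/5% CO2, pinned with compound in DMSO, then stimulated with NKH477 at 0.25 uM final for 3 h. LiveBLAzer B/G FRET substrate was added and plates incubated 2 h at room temperature.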
In assay [12] the target is Beta-2 adrenergic receptor (Homo sapiens) (UniProt P07550). Put plainly: Adrenergic beta2 receptor (ADRB2) small molecule antagonists, cell-based qHTS assay (AID 1963592). Note: series mostly up to about 92 µM; nearly all actives have a fitted effect of over 50% in size. An outline of the steps:
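Cells (CHO, stable ADRB2 overexpression) incubated 18-20hr at 37C; compounds added from DMSO; agonist mix (1nM isoproterenol, 100uM IBMX, 25uM Ro-20-1724) added; 0.5hr RT; d2-cAMP and anti-cAMP-cryptate added; 1hr RT; 665/615 nm read.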

In assay [13] the target is D(2) dopamine receptor (Homo sapiens) (UniProt P14416). Put plainly: Dopamine D2 receptor (DRD2) small molecule agonists, cell-based qHTS assay (AID 1963594). Note: nearly all actives have a fitted effect of over 35% in size. Put shortly: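 HEK293 cells stably expressing DRD2 were cultured 24 h at 37 C, then given Ro20-1724 (0.1 mM final) and compounds for 10 min at room temperature. NKH477 (200nM) was then added for 30 min. cAMP was read by HTRF.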
Chain of D(2) dopamine receptor (Homo sapiens) (P14416 whole entry, looked up): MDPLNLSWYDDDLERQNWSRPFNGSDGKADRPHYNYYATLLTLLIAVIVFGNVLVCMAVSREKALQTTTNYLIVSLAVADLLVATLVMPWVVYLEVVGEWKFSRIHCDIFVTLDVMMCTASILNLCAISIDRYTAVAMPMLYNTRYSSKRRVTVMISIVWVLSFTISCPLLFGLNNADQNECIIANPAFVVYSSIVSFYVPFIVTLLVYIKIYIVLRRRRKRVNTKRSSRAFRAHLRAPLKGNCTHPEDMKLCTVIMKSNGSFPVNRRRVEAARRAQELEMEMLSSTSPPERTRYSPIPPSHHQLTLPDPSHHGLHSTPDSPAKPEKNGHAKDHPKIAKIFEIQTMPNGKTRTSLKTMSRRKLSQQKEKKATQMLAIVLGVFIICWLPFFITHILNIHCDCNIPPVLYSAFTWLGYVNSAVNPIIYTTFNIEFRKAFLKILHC

Assay [14] shares this target. Kind of assay: Dopamine D2 receptor (DRD2) small molecule antagonists, cell-based qHTS assay (AID 1963595; active = well fitted inhibition curve with a large enough effect in the signal ratio in the repeat runs, with a control signal flat; the % refers to the signal ratio). An outline of the steps: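 Antagonist mode in DRD2-HEK293 cells: after compound addition with 0.1 mM Ro20-1724, cells received quinpirole (12 nM) and NKH477 (200 nM) for 30 min at room temperature; HTRF cAMP read after 1 h detection.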
Assay [15] is described as follows: p53 small molecule agonists, cell-based qHTS assay with human liver microsomes (AID 1963577). Put shortly:
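Fluorescence of the beta-lactamase reporter in p53RE-bla cells, detected with LiveBLAzer substrate (2 h, room temperature, dark), served as the read-out after 16 h compound exposure at 37 C with human liver microsomes and NADPH, each 0.5 mg/mL final.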

The nature of assay [16]: p53 small molecule agonists, cell-based qHTS assay with rat liver microsomes (AID 1963578). An outline of the steps:
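Cells carrying a p53 response element–beta-lactamase reporter were plated and rested 5 h, then dosed with compound in DMSO plus rat liver microsomes and NADPH, each at 0.5 mg/mL final. After 16 h at 37 C, LiveBLAzer substrate was added for 2 h.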

A short description of assay [17]: p53 small molecule agonists, cell-based qHTS assay with human liver microsomes: qHTS cell viability counter screen (AID 1963579). Note: nearly all actives have a fitted effect of over 45% in size. Put shortly:
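Cytotoxicity counter screen: p53RE-bla, 4,000 cells/well; 5 h settle, 37 C/5% CO2; cpd + HLM 0.5 mg/mL + NADPH 0.5 mg/mL (final); 16 h, 37 C; CellTiter-Glo, 30 min RT, luminescence.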

The nature of assay [18]: p53 small molecule agonists, cell-based qHTS assay (AID 1963582; active = well fitted activation curve with a large enough effect in the signal ratio in the repeat runs, not every such curve was filed as active; the % refers to the signal ratio). Put shortly:
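p53RE-bla beta-lactamase reporter cells rested 5 h at 37 C/5% CO2, then received compounds in DMSO by pin transfer and were incubated 16 h at 37 C. LiveBLAzer B/G FRET substrate was loaded for 2 h at room temperature before fluorescence reading.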

For assay [19], the target named is 5-hydroxytryptamine receptor 2A (Homo sapiens) (UniProt P28223). Put plainly: 5-hydroxytryptamine receptor 2A (HTR2A) small molecule antagonists, cell-based qHTS assay (AID 1963586). Note: nearly all actives have a fitted effect of over 45% in size. An outline of the steps: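 Antagonist-mode intracellular calcium assay: DOI (4 nM) added after 5 min compound pre-incubation at room temperature to dye-loaded HTR2A-CHO cells. Fluorescence followed for 3 min, sampled every second.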
Chain of 5-hydroxytryptamine receptor 2A (Homo sapiens) (P28223 whole entry, looked up): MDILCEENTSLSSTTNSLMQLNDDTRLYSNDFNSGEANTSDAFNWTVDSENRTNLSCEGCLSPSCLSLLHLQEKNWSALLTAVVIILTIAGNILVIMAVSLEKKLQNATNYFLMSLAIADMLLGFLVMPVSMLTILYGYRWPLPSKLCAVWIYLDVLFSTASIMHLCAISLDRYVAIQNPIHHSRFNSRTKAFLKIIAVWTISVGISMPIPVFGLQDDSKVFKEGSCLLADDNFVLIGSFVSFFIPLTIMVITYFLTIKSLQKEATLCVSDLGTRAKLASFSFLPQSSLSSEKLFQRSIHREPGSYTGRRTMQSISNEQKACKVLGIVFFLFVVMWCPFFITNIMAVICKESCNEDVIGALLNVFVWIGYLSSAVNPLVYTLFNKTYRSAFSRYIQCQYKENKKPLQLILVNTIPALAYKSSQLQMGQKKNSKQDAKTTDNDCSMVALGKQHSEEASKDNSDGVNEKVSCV

The target in assay [20] is Beta-2 adrenergic receptor (Homo sapiens) (UniProt P07550). Put plainly: Adrenergic beta2 receptor (ADRB2) small molecule agonists, cell-based qHTS assay (AID 1963593).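 Note: CHO cells stably overexpressing human ADRB2.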 Put shortly: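 CHO cells stably over-expressing ADRB2 were plated overnight at 37C, then dosed with compounds plus a stimulation mix containing 100uM IBMX and 25uM Ro-20-1724 for 0.5hr at room temperature. cAMP was measured by HTRF competition, 1hr.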
Chain of Beta-2 adrenergic receptor (Homo sapiens) (P07550 whole entry, looked up): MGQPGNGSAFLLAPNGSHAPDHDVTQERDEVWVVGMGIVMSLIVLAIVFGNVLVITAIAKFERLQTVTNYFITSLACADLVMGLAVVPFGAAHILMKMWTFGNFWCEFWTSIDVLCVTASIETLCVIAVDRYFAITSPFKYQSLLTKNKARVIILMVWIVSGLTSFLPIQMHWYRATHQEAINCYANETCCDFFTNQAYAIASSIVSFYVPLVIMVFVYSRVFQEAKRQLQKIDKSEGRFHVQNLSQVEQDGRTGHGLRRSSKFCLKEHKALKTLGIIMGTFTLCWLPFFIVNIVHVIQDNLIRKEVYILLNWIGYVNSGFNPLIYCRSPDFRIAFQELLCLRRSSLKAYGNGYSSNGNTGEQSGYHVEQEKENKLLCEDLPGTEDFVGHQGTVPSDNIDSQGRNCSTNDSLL
% is set by controls: 0 for no effect and ±100 for the full control effect.

Chain of Gonadotropin-releasing hormone receptor (Homo sapiens) (P30968 whole entry, looked up): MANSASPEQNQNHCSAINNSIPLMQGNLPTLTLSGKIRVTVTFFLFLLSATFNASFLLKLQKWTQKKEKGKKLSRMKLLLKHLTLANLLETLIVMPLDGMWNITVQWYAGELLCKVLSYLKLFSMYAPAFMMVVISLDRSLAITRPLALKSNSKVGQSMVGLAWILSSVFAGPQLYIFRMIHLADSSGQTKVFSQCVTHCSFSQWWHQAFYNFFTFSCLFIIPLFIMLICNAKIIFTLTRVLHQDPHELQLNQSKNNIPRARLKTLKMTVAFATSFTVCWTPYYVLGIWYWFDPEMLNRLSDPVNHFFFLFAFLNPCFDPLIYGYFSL
Chain of Muscarinic acetylcholine receptor M1 (Homo sapiens) (P11229 whole entry, looked up): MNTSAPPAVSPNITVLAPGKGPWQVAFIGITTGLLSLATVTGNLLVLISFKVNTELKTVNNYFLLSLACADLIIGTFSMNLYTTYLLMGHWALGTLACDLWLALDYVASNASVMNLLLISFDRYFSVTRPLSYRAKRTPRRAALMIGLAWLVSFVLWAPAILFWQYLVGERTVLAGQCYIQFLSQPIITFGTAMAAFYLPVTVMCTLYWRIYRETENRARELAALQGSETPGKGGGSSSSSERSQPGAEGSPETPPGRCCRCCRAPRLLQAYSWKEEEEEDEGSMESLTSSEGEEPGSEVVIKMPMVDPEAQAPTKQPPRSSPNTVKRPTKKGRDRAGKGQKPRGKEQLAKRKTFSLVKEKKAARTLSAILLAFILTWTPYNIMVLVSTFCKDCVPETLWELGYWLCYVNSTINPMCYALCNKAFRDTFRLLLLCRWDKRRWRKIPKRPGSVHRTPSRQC
Chain of KiSS-1 receptor (Homo sapiens) (Q969F8 whole entry, looked up): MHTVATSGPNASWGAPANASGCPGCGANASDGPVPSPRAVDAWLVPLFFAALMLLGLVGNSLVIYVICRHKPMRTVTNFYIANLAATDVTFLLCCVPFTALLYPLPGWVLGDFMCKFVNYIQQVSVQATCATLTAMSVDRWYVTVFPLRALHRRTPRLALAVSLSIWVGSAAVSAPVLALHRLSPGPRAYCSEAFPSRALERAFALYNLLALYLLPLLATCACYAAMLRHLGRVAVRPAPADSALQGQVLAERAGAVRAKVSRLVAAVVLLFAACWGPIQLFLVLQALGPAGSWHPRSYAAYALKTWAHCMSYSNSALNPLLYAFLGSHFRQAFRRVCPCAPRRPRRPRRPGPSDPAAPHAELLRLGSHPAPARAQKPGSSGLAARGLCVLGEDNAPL

As to `CCC(CC)Nc1ccc(C)c(C)c1`, the Potency result in [1], in [2], in assay [3], in assay [4], in assay [5] and in assay [6] was “inactive” throughout. Moreover, the Potency entry in assay [7], in [8], in assay [9], in assay [10], in assay [11] and in [12] was “inactive” in each case. For the same compound, the Potency entry in assay [13] and in assay [14] was “inactive” in each case.

For `COCCOC[C@H](CC1(C(=O)NC2CCC(C(=O)O)CC2)CCCC1)C(=O)Oc1ccc2c(c1)CCC2` (stereo partly specified), the Potency entry in assay [1], in [2], in [3], in assay [15], in assay [16] and in [17] was “inactive” in each case. Besides, the Potency result in assay [5], in assay [6], in assay [18], in assay [19], in assay [7] and in assay [8] was “inactive” each time. Further, the Potency entry in assay [9], in assay [10], in assay [12], in assay [13] and in assay [14] was “inactive” in each case.

In the case of `CC(C)C1=CC2=CC[C@@H]3[C@](C)(CCC[C@@]3(C)C(=O)O)[C@H]2CC1`, the Potency entry in assay [1], in [2], in [3], in assay [15], in assay [16] and in [17] was “inactive” each time. In addition, the Potency result in assay [5], in assay [6], in assay [19], in [7], in assay [8] and in assay [9] was “inactive” each time. Moreover, the Potency entry in assay [13] and in assay [14] was “inactive” throughout.

`O=C(O)c1ccccc1Nc1cc(Cl)ccc1C(=O)O`: the activity change, negative = cytotoxicity in assay [1] was 0.544% [at 19 µM]; in assay [17], -16.4% [at 13.5 µM]; in assay [5], -20.9% [at 13.5 µM]; in assay [6] it was -5.7% [at 13.5 µM]. Moreover, in assay [2], the activity change is -1.18% [at 11.8 µM, hits give high values]. Moreover, the activation is 0.0094% [at 15.8 µM] in assay [3]; -15.2% [at 13.5 µM] in [15]; -10.2% [at 13.6 µM] in [16]; 1.24% [at 13.5 µM] in [18]; -3.1% [at 15.9 µM] in assay [7]; 0.0185% [at 15.8 µM] in assay [9]. For the same compound, the activation is -0.0043% [at 19 µM] in assay [10] and -0.399% [at 19 µM] in assay [20]. Besides, the activity, negative = inhibition in [19] is 13.3% [at 12.7 µM]; in assay [8] it was 22.2% [at 12.6 µM]. The activity change, negative = inhibition in assay [12] is 5.54% [at 19 µM]; in [14], -1.66% [at 18.9 µM].

`CCCCN(CCCC)CCC(O)c1cc2c(Cl)cc(Cl)cc2c2cc(C(F)(F)F)ccc12` (stereo unspecified): the Potency in [1] was 21.1 µM (active). Also, the Potency result in [2], in assay [3], in [4], in assay [5], in assay [6] and in [19] was “inactive” each time. The Potency result in assay [7], in assay [8], in assay [9], in assay [10], in assay [12] and in assay [20] was “inactive” throughout. Further, the Potency result in assay [13] and in assay [14] was “inactive” each time.

In the case of `CCN(CC)CC(=O)Nc1c(C)cccc1C`, the Potency entry in assay [1], in [2], in assay [3], in assay [4], in [6] and in assay [18] was “inactive” each time. Besides, the Potency result in [10], in assay [11], in assay [12], in assay [20] and in [13] was “inactive” throughout.

In the case of `O=C1NCCN1CCN1CCC(c2cn(-c3ccc(F)cc3)c3ccc(Cl)cc23)CC1`, the Potency in assay [1] was 11.9 µM (active). Also, the Potency result in [2], in assay [3], in assay [4], in [5], in assay [6] and in assay [7] was “inactive” each time. The Potency result in [12] and in assay [13] was “inactive” in each case.

`O=[N+]([O-])c1ccc(O)c2ncccc12`: the Potency result in assay [1], in assay [2], in assay [3], in assay [4], in [6] and in [18] was “inactive” each time. Moreover, the Potency result in assay [19], in [7], in [8], in [9], in assay [10] and in [12] was “inactive” throughout. The Potency entry in [20], in assay [13] and in assay [14] was “inactive” in each case.

Regarding `CC(=O)OCC(=O)NCCCOc1cccc(CN2CCCCC2)c1`, the Potency entry in assay [1], in assay [2], in [3], in [4], in assay [17] and in assay [6] was “inactive” in each case. Moreover, the Potency result in assay [19], in assay [7], in assay [8], in assay [9], in assay [10] and in assay [11] was “inactive” in each case. Besides, the Potency result in assay [12] and in assay [14] was “inactive” in each case.

These data come from PubChem BioAssay (Tox21).
